Assay results reported in PubChem BioAssay AID1851 (National Center for Advancing Translational Sciences (NCATS), 2009).
Where “and” joins values, the source holds several entries; their conditions need not be identical. Identical values can stand only once. The whole screen tested about 16,000 compounds, of which about 2,600 (16%) were called active. Another 20% or so got no clear call; they are omitted. The call rests on the fitted dose curve; in most records, active means well fitted curve in the direction sought with a large enough effect; inconclusive means small, poorly fitted or top-dose-only effect, or effect the other way; inactive means no such curve, though single readings can be large or run the other way. Only a sample is shown. Where a structure was tested more than once in an assay, its records may differ in their call.
On the % scale 0 is the no-effect control and ±100 the full control effect.

These compounds were tested against Cytochrome P450 2D6 (Homo sapiens) (UniProt P10635) (assay: Cytochrome panel assay with activity outcomes). Conditions: recombinant CYP, pro-luciferin dealkylation, luminescence, p450-cyp2d6; series mostly up to 57.1 µM.
Sequence of Cytochrome P450 2D6 (Homo sapiens) (P10635 whole entry, looked up): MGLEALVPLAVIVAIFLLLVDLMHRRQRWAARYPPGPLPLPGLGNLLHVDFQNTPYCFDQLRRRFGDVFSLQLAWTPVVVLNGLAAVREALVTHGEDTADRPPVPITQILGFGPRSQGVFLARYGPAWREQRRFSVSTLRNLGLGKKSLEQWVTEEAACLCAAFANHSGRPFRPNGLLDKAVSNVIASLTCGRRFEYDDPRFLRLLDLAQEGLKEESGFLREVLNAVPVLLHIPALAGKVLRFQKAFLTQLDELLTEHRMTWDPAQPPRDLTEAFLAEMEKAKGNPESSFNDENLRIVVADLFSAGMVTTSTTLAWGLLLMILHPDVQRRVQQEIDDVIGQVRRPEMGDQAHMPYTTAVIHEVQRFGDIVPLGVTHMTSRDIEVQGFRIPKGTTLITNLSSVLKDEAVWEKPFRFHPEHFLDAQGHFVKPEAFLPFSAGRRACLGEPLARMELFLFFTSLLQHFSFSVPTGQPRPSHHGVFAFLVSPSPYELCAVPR
In the case of `Cc1nc(SCC(=O)Nc2c(C)nn(C)c2C)c2cnn(-c3ccccc3)c2n1`, the AC50 is reported as “inactive”. `N#Cc1ccc(CN2CCCC3(CCN(S(=O)(=O)c4ccccc4)CC3)C2)cc1` was tested, and the AC50 was 0.631 µM (active). In the case of `CCOC(=O)[C@@]12C[C@@H]1/C(=N/O)c1ccccc1O2`, the AC50 is reported as “inactive”. In the case of `S=C(S)O[C@@H]1C[C@@H]2C[C@H]1[C@@H]1CCC[C@H]21`, the AC50 is reported as “inactive”. In the case of `CCOC(=O)c1c(C)[nH]c2ccc3c(c12)CN1CCc2cc(OC)ccc2[C@@H]1O3`, the AC50 is reported as “inactive”. In the case of `CCCCCCCCCCCCCCCC(=O)NC(C)C`, the AC50 is reported as “inactive”. In the case of `COc1cccc(-c2cncnc2-n2ccnc2)c1`, the AC50 is reported as 12.6 µM (active). For `Clc1cccc(Cl)c1NC1=NCCN1`, the AC50 was 10 µM (active). With `Cc1nc2cnc(Oc3ccccc3)nc2n(-c2ccccc2)c1=O` the AC50 was “inactive”. With `CC(C)(C)C(=O)NC(=C(Cl)Cl)P(=O)(O)O` the AC50 was “inactive”. In the case of `CCCN(CC1CC1)c1nc(C)nc(Nc2c(Cl)cc(Cl)cc2Cl)c1Cl`, the AC50 is reported as 1.58 µM (active). In the case of `CN1CCN(CC(=O)N2c3ccccc3C(=O)Nc3cccnc32)CC1`, the AC50 is reported as “inactive and 31.6 µM (active)”. In the case of `COc1cc(C)ccc1OCCCOc1ccccc1Br`, the AC50 is reported as “inactive”. In the case of `Cc1ccc(SCC(=O)NNC(=O)C2CCCCC2)cc1`, the AC50 is reported as “inactive”. In the case of `C=CCN1C(=O)CN=C1Nc1ccccc1`, the AC50 is reported as “inactive”. `O=c1c(-c2cc(F)cc(F)c2)nc2cnc(Oc3ccccc3)nc2n1C1CC1` was tested, and the AC50 was “inactive”. `Cc1cccc(NC(=S)NC(=O)c2cccs2)n1` was tested, and the AC50 was “inactive”. `Cc1cccc(NC(=S)NC(=O)CCc2ccccc2)c1` was tested, and the AC50 was “inactive”. In the case of `COc1ccc(C(C(=O)NC2CCCCC2)N(C(=O)CCCC(=O)Nc2ccccn2)c2ccc3c(c2)OCCO3)cc1` (stereo not drawn), the AC50 is reported as “inactive”. In the case of `COc1ccc(-c2nc3cnc(N4CCNCC4)nc3n(C)c2=O)cc1`, the AC50 is reported as “inactive”. `CNC(=O)[C@H](C)[C@@H]1C[C@@]1(C)[C@@H](NC(=O)OCc1ccccc1)c1ccccc1` was tested, and the AC50 was 3.16 µM (active). In the case of `CC(=O)c1cc(C#N)c(Oc2ccc(F)cc2)nc1C`, the AC50 is reported as “inactive”. In the case of `COc1ccc(C2CC(=O)CC(=O)C2n2cncn2)cc1` (stereo not drawn), the AC50 is reported as “inactive”. For `Cc1cccc(C(=O)Nc2nnc(-c3ccc(C(C)(C)C)cc3)s2)c1`, the AC50 was “inactive”. `CC(=O)N1CCC2(CC1)CCN(C(c1ccccc1)c1ccccc1)CC2` was tested, and the AC50 was 7.94 µM (active). `COc1ccccc1C(=O)N/C(=C/c1ccc(Br)cc1)C(=O)NCC(=O)O` was tested, and the AC50 was “inactive”. With `Cc1scc2c1N(C(=O)CN1CCN(C)CC1)c1ccccc1NC2=O` the AC50 was “inactive and 5.01 µM (active)”. With `CN(C)c1ccc(-c2cncnc2N(C)Cc2ccco2)cc1` the AC50 was 12.6 µM (active). For `CN1CCCC2(CCN(C(=O)c3cnccn3)CC2)C1`, the AC50 was “inactive”. `CC(C)(C)c1cc(C(=O)O)c(CN2CCCCC2)o1` was tested, and the AC50 was “inactive”. `Cn1ncc(C#N)c1NC(=O)C1CC(c2ccc(Cl)cc2)=NO1` (stereo not drawn) was tested, and the AC50 was 3.98 µM (active). In the case of `CN1CC[C@@]2(CCCN(C(=O)c3cccn3C)C2)C1`, the AC50 is reported as “inactive”. `C[C@@H](N=C(N)N)C(=O)O` was tested, and the activity, negative = inhibition was 9.93% [at 11.4 µM] (inactive). For `Cc1n[nH]c(=O)n1-c1cccc(C(F)(F)F)c1`, the AC50 was “inactive”. With `CN1CCN(C(=O)C(C(=O)c2ccc(F)cc2)n2ccccc2=O)CC1` (stereo not drawn) the AC50 was “inactive”. With `CCOc1ccc(C(C)=O)cc1N1C(=O)C2C3C=CC(O3)C2C1=O` (stereo not drawn) the AC50 was “inactive”. In the case of `COc1ccc(C2=NOC(C(=O)Nc3ccc(C(C)=O)cc3)C2)cc1OC` (stereo not drawn), the AC50 is reported as “inactive”. With `O=C(CS(=O)c1cccc(Cl)c1)Nc1ccccc1Cl` (stereo not drawn) the AC50 was “inactive”. For `N#Cc1ccc(CN2CCCC3(CCN(C(=O)c4cccc(F)c4)CC3)C2)cc1`, the AC50 was “inactive”. With `CCc1ccccc1NC(=O)CSc1nc(-c2ccccc2)nn1C(=O)c1cccc([N+](=O)[O-])c1` the AC50 was 10 µM (active). With `O=C(COc1ccc(Br)cc1)N1CCC(c2ccccc2)C1` (stereo not drawn) the AC50 was 17.8 µM (active). For `C=C1C(=O)O[C@@H]2[C@H]3O[C@]3(C)CCC=C(C)CC[C@@H]12`, the AC50 was “inactive”. For `COc1ccc(C(NC(=O)c2ccc(-c3ccccc3)cc2)c2ccccc2)cc1` (stereo not drawn), the AC50 was “inactive”. `Cc1nc(SCC(=O)Nc2ccc(N3CCOCC3)cc2)nc(C)c1C` was tested, and the AC50 was “inactive”. With `O=C(Nc1ccccc1)N1CC2(CCN(C(=O)c3ccco3)CC2)C1` the AC50 was “inactive”. In the case of `Brc1ccc(-c2nnc(-c3cccc(Br)c3)o2)cc1`, the AC50 is reported as “inactive”. With `O=C1C[C@@H](O)[C@@H](O)[C@H]2[C@@H]3C(=O)N(C[C@@H]4CCCO4)C(=O)[C@@H]3CC[C@H]12` the activity, negative = inhibition was 4.56% [at 11.4 µM] (inactive) and 6.17% [at 11.4 µM] (inactive). `CC1(C)C(=O)C(c2ccccc2)=C2CN3C(=O)N(CCc4ccccc4)C(=O)C3(Cc3ccc(F)cc3)C=C21` (stereo not drawn) was tested, and the AC50 was “inactive”. With `O=S(=O)(O)[C@@H](c1ccccc1)[C@@H](O)c1ccccc1` the activity, negative = inhibition was 4.68% [at 11.4 µM] (inactive). `COC(=O)c1ccc(-n2cncn2)c(F)c1` was tested, and the AC50 was “inactive”. `OCCNc1ncnc2nc[nH]c12` was tested, and the activity, negative = inhibition was -4.05% [at 11.4 µM] (inactive). For `CCOC(=O)C1(C(=O)O)NC(=O)CC1c1ccccc1` (stereo not drawn), the AC50 was “inactive”. With `Cc1cccc(CNc2ncncc2-c2cccc(NS(C)(=O)=O)c2)c1` the AC50 was 20 µM (active). For `CC(=O)N1CC2(CC2)CC1c1ccccc1` (stereo not drawn), the AC50 was “inactive”. With `CCCCc1cc2ccccc2c(OCCN(C)C)n1` the AC50 was 2 µM (active). `NC(=O)c1cc[n+](CC2=C(C(=O)O)N3C(=O)[C@@H](NC(=O)[C@H](c4ccccc4)S(=O)(=O)[O-])[C@@H]3SC2)cc1` was tested, and the AC50 was “inactive”. In the case of `Cn1cccc1C(=O)N1CCC[C@@]2(CCN(c3ccncc3)C2)C1`, the AC50 is reported as “inactive”. In the case of `C[N+]1(C)C[C@@H](O)C[C@@H]1C(=O)[O-]`, the AC50 is reported as “inactive”. With `COC(=O)[C@@]1(Cc2ccc(OC)cc2)[C@@H]2C(=CC(=O)[C@H]2CC(=O)C(=O)N(C)C)CN1C(=O)c1ccccc1` the AC50 was “inactive”. For `CS(=O)(=O)N(CC(=O)Nc1cccc(F)c1)c1cccc([N+](=O)[O-])c1`, the AC50 was 0.631 µM (active). In the case of `O=c1c(-c2ccccc2)nc2cnc(N3CCOCC3)nc2n1C1CC1`, the AC50 is reported as “inactive”. `CC(=O)C1=C(NC(=O)c2ccc(F)cc2)CC2C1C2(C)C` (stereo not drawn) was tested, and the AC50 was “inactive”. `O=C(O)[C@H]1CN(CCCP(=O)(O)O)CCN1` was tested, and the AC50 was “inactive”. For `O=C(N/N=C/C=C/c1ccc([N+](=O)[O-])cc1)c1cccs1`, the AC50 was “inactive”. In the case of `CCC/C=C(\CCC)C(NC(=O)c1cccs1)c1ccc(C(=O)OC)cc1` (stereo not drawn), the AC50 is reported as “inactive”. For `c1ccc(-n2ncc3c(NCCCN4CCOCC4)ncnc32)cc1`, the AC50 was “inactive”. In the case of `CN(C)Cc1cc(Cl)c(O)c(CN(C)C)c1`, the activity, negative = inhibition is reported as -14% [at 11.4 µM] (inactive). For `O=C(NCC(=O)N(c1ccccc1)C(C(=O)NC1CCCC1)c1cccnc1)c1cccs1` (stereo not drawn), the AC50 was “inactive”. `c1ccc(-c2csc3ncn4cnnc4c23)cc1` was tested, and the AC50 was “inactive”. `CCCCN1CCCC[C@H]1C(=O)Nc1c(C)cccc1C` was tested, and the AC50 was 0.501 µM (active). `O=C(Cn1ccc([N+](=O)[O-])n1)NCc1cccs1` was tested, and the AC50 was “inactive”. In the case of `C[C@@H](C(=O)Nc1ccc2ccccc2c1)[C@@H]1C[C@@]1(C)[C@@H](N)c1ccccc1`, the AC50 is reported as 12.6 µM (active). `N[C@@H](CS(=O)O)C(=O)O` was tested, and the AC50 was “inactive”. For `CCCN(CCC)C[C@@H]1CCCCN1CCNC(=O)N1c2ccccc2C(=O)Nc2cccnc21`, the AC50 was 2.51 µM (active). With `CCCc1nnc(SCC(=O)N2CCCCC2C)n1CC1CCCO1` (stereo not drawn) the AC50 was “inactive”. `CCc1ccccc1NC(=O)c1nnn(CC(=O)Nc2ccccc2C)c1N` was tested, and the AC50 was “inactive”. In the case of `O=c1nc2ccccc2c(NS(=O)(=O)c2ccc(Cl)cc2)n1-c1ccccc1`, the AC50 is reported as “inactive”. In the case of `COC(=O)c1nn(-c2ccc(OC)cc2)c(=O)cc1Oc1cccc(Cl)c1`, the AC50 is reported as “inactive”. `CCCCN1C(=O)C(NC(=O)c2cccnc2)(C(F)(F)F)C2=C1CC(C)(C)CC2=O` (stereo not drawn) was tested, and the AC50 was “inactive”. In the case of `CC(=O)OC[C@@H]1O[C@@H](O/N=C2/C[C@@H](O)[C@@H](O)[C@@H]3[C@H]4C(=O)N(c5ccc(F)cc5F)C(=O)[C@@H]4CC[C@H]23)[C@H](OC(C)=O)[C@H](OC(C)=O)[C@@H]1OC(C)=O`, the AC50 is reported as 3.16 µM (active). `C[C@@]12C(=O)OC(=O)[C@@]1(C)[C@@H]1CC[C@@H]2O1` was tested, and the AC50 was “inactive”. For `N#Cc1cccc(-c2nc3cnc(N4CCOCC4)nc3n(C[C@H]3CCCO3)c2=O)c1`, the AC50 was “inactive”. For `CN(C)C(=O)c1ccc(-n2nc(C(F)(F)F)c3c2CCCC3)cc1`, the AC50 was 8.91 µM (active). In the case of `N[C@H](CCC(=O)NCC(=O)O)C(=O)O`, the AC50 is reported as “inactive”. For `Brc1ccccc1OCCOCCOc1cccc2cccnc12`, the AC50 was “inactive”. For `CC(C)Oc1cccc(-n2c(CCc3c[nH]c4ccc(Br)cc34)nc3ccccc3c2=O)c1`, the AC50 was “inactive”. In the case of `Cc1cc(C)c(C#N)c(Oc2ccccc2)n1`, the AC50 is reported as “inactive”. In the case of `COc1ccccc1N1CCN(CCCNc2cc(=O)n(C)c(=O)n2C)CC1`, the AC50 is reported as “inactive”. In the case of `CSc1nc(NC2CCCC2)c([N+](=O)[O-])c(NC2CCCC2)n1`, the AC50 is reported as “inactive”. In the case of `CN(Cc1cccc2ccccc12)Cc1cccc2ccccc12`, the AC50 is reported as 0.398 µM (active). In the case of `NC(N)=NC[C@@H]1CCCCCCN1`, the activity, negative = inhibition is reported as 5.74% [at 11.4 µM] (inactive). `CCCCNC(=O)NS(=O)(=O)c1ccc(C(=O)OC(C)C)o1` was tested, and the AC50 was “inactive”. In the case of `CCC(C)C1NC(=S)N(C2CCCCC2)C1=O` (stereo not drawn), the AC50 is reported as “inactive”. In the case of `CNc1nc(C)cc(C)c1S(=O)(=O)c1ccc(Cl)cc1`, the AC50 is reported as “inactive”. For `Cc1cccc(OC(=O)CN2C(=O)C3C4CCC(C4)C3C2=O)c1C` (stereo not drawn), the AC50 was “inactive”. In the case of `CN1CCC[C@@H](CC2c3ccccc3Sc3ccccc32)C1`, the AC50 is reported as 0.316 µM (active). For `O=C(C1CCN(S(=O)(=O)c2cccc3nsnc23)CC1)N1CCCc2ccccc21`, the AC50 was “inactive”. With `COc1ccc(-n2c(=O)c(-c3ccc(F)c(F)c3)nc3cncnc32)cc1` the AC50 was “inactive”. In the case of `CCOC(=O)c1c(-c2ccc(C)cc2)csc1NC(=O)C1CC=CCC1C(=O)O` (stereo not drawn), the AC50 is reported as “inactive”. For `CCOc1ccc(/C=N/Nc2nc(N3CCCC3)nc(N3CCCC3)n2)cc1OC`, the AC50 was “inactive”. `Cc1ccccc1-n1nc2c(c1NC(=O)c1c(-c3ccccc3Cl)noc1C)CSC2` was tested, and the AC50 was “inactive”. `CCNc1ncc2nc(-c3cc(F)cc(F)c3)c(=O)n(-c3ccccc3)c2n1` was tested, and the AC50 was 0.1 µM (active). In the case of `Cc1c(N2C(=O)CS/C2=N\N=C\c2ccc(Cl)cc2)c(=O)n(-c2ccccc2)n1C`, the AC50 is reported as “inactive”.
